This is a sample that favours compounds with a hit; in the whole collection about 11% have one here.
MCF10A rerep = DNA re-replication induction in MCF 10a cells | MCF 10A DNA re-replication, Hoechst nuclear intensity, 48 h | Potency, µM (highest dose often 46.1 µM), inactives show top-dose activity, positive = re-replication, usual class: activators | hit rate 2.9% among 350,000; also: potency is read from the fitted curve at half-maximal effect; % of control where 0% means no effect; nearly all actives have a fitted effect of over 50% in size
IL-1B inflam inh = blocks inflammasome-driven IL-1 beta release; hit rate 4.7% among 360,000; activity change, % at 57.5 µM; AID 743279; THP-1 LPS/ATP IL-1B secretion, AlphaLISA, 16 h; active compounds read low; in the data active = activity change below about -50%; inconclusive = mostly about -30% to -49%; also: % is scaled to controls: 0 for no effect and ±100 for the full control effect
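Secreted IL-1B measured by AlphaLISA bead assay after 16 h compound exposure of THP-1 cells; compounds (final up to 57.5 uM) added 1 h before LPS (250 ng/mL) and ATP (1.25 mM) stimulation; lower signal means less secretion.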
RORg inh = ROR gamma (mouse) transcription inhibition. Drosophila S2 Gal4-RORgamma UAS-luciferase reporter, 20 h. Potency, µM (highest dose often 53.6 µM), without a hit: top-dose activity change, negative = inhibition, hits mostly inhibitors. hit rate 5.4% among 310,000; also: potency is read from the fitted curve at half-maximal effect; % is scaled to controls: 0 for no effect and ±100 for the full control effect; nearly all actives have a fitted effect of over 60% in size
Target sequence (P51450 whole entry, looked up, the tested form may be a part): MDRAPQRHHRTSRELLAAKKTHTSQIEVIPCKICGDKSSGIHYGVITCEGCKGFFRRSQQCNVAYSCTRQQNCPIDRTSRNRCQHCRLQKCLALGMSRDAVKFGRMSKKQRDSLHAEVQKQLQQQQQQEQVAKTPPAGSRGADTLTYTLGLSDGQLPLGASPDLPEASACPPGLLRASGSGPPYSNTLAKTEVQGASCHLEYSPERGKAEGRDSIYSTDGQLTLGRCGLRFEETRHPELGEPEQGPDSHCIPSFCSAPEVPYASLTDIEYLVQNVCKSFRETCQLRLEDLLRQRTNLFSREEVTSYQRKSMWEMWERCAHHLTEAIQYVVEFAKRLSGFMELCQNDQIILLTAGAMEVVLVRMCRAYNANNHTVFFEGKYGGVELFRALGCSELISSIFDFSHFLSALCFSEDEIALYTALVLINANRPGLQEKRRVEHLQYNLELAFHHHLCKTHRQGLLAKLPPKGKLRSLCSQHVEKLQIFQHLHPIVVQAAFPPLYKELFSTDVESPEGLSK
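ROR gamma transcriptional activity was tracked as Gal4-UAS luciferase output in stably transfected Drosophila Schneider cells, with compound added 1 hr before 700 uM copper sulfate induction and a 20 hr ambient-temperature incubation.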
VP16 counter = Gal4-VP16 reporter inhibition counter-screen | hit rate 3.5% among 310,000 | Potency, µM (top dose mostly 53.6 µM), inactives show at the highest dose activity, negative = inhibition, most hits filed as inhibitors | Drosophila S2 Gal4-VP16 UAS-luciferase, luminescence, 20 h;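 also: Gal4-VP16 expression switched on by copper sulfate through the metallothionein promoter; potency is read from the fitted curve at half-maximal effect; % is scaled to controls: 0 for no effect and ±100 for the full control effect; nearly all actives have a fitted effect of over 50% in size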
SW480 rereplic = DNA re-replication induction in SW480 cells; SW480 DNA re-replication, Hoechst DNA content imaging, 48 h; Potency, µM (titrated, usually from 46.1 µM), without a hit: at the highest dose re-replication activation, most hits filed as activators; hit rate 1.8% among 340,000; AID 624297; also: potency is read from the fitted curve at half-maximal effect; % of control where 0% means no effect; nearly all actives have a fitted effect of over 55% in size
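First, 250 cells per well were seeded. Next, compound or vehicle (23 nL) was pinned in, plates sat 48 hr at 37 C. Finally Hoechst was added for 40 min before fluorescence scanning.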
* = called active by the depositor; ? = inconclusive; . = not tested or not shown; [ ] = dose if it differs, or a comment. Unless noted, calls follow the shape of the dose curve; as a rule, active = well fitted curve in the direction sought with a large enough effect; inconclusive = small, poorly fitted or top-dose-only effect, or another doubt; inactive = no such curve, though single readings can be large; an effect the other way counts as inactive or inconclusive.

SMILES	MCF10A rerep	IL-1B inflam inh	RORg inh	VP16 counter	SW480 rereplic
O=C(C[n+]1cccc(C(=O)Nc2ccccc2)c1)c1ccccc1	.	-4	.	.	.
Cc1ccc(NC(=S)NCc2cccs2)c(C)c1	26%	-14	2.2µM*	5.6µM*	-1%
COc1ccc2sc(-c3ccc(S(C)(=O)=O)cc3)c(C#CCO)c2c1	?	-55*	.	.	1%
COC(=O)[C@H](Cc1ccccc1)[C@@H](C)OS(N)(=O)=O	12%	6	1%	3%	-4%
COC(=O)CCC(=O)NC(=S)Nc1cc(Cl)ccc1Cl	6%	0	10µM*	?	10%
O=C(CO)N/N=C/c1c2ccccc2cc2ccccc12	25%	-29	-15%	0%	3%
CCC(NC(=O)c1ccccc1NC(=O)c1ccco1)C(=O)NNC(=O)c1ccc(OC)cc1 (configuration not stated)	?	-120*	1%	-7%	?
O=C(NC(Cc1c[nH]c2ccccc12)C(=O)N/N=C/c1ccc(Cl)cc1)c1cccs1 (configuration not stated)	6%	-66*	-5%	-11%	?
O=C(Nc1cc(-c2ccccc2)[nH]n1)c1ccccc1	?	-54*	-36%	-21%	9.2µM*
COc1ccc(S(=O)(=O)N(Cc2ccccc2)Cc2nc3ccccc3c(=O)[nH]2)cc1	15%	2	13µM*	11µM*	-2%
CC(C)(C)C(=O)Nc1ccc(-c2cn3ccsc3n2)cc1	-20%	-4	4.5µM*	4.5µM*	1%[9.22 µM]
C#CCOCCOCCOCCNc1nc(N2CCN(C(=O)CCCCCCCCCCNC(=O)[C@@H](CCSC)n3cc(CCO)nn3)CC2)nc(N2CCN(C(=O)CCCCCCCCCCNC(=O)[C@H](CCCN=C(N)N)n3cc(C[C@@H](C)CC)nn3)CC2)n1	26%	-100*	.	.	-106%[9.22 µM]
CN(C(=O)c1cccc(NC(=O)Cc2ccc(NC(=O)C3CCCN(C(=O)C4CCCC4)C3)cc2)c1)C1CC1 (configuration not stated)	-5%	0	.	.	-13%
O=C(CC(=O)N/N=C/c1cccs1)NCc1ccccc1	26%	2	11%	3%	-10%
CSc1ccc(S(=O)(=O)Nc2ccccc2C(=O)N2CCOCC2)cc1	-4%	17	11%	1%	-3%
COc1ccccc1-n1cc([C@@H]2C[C@H]3CN(c4ccccc4)C(=O)[C@]34CCCN24)cn1	2.6µM*	-78*	-2%	0%	8.2µM*
CC(=Nc1ccccc1)C1=C(O)C(Cc2ccc(F)cc2)NC1=O (configuration not stated)	.	16	.	.	.
CC(NC(=O)COC(=O)c1ccc([N+](=O)[O-])s1)c1ccccc1 (configuration not stated)	12%	0	11µM*	-25%	10%
Cc1ccccc1OCCC(=O)Nc1ccc(S(=O)(=O)N(C)C2CCN(C)CC2)cc1	?	-61*	.	.	?
CCCCCCCCN1C(=O)[C@H](CC(=O)N2CCSCC2)C[C@@]2(C(=O)OC)CC(C)(C)CC=C12	.	-20	.	.	.
COc1ccc(CNC(=O)N2CCN(c3ccccc3OC)CC2)cc1	5%	-7	-10%	-6%	-29%
Cc1cccc(C)c1-n1nnnc1C1(C)CCC(=O)N1CC1CCCCC1 (configuration not stated)	.	22	.	.	.
COc1ccc(-c2sc3cc4c(cc3c2C#CCO)OCO4)cc1	?	22	.	.	?
N#CCCn1c(=O)c(-c2ccc(F)cc2)nc2cnc(Oc3cccc(Cl)c3)nc21	.	.	4%	1%	.
CCNC(=S)NNc1nc(N2CCCCC2)nc(N2CCOCC2)n1	2%	17	14µM*	?	1%
SMILES	MCF10A rerep	IL-1B inflam inh	RORg inh	VP16 counter	SW480 rereplic
FC(F)(F)c1nc(-c2cccs2)ncc1-c1nnnn1-c1ccc(Cl)cc1	6.5µM*	-27	-21%	-6%	6%
C=C(C)CNC(=S)N/N=C/c1ccc(NC(C)=O)cc1	0%	11	?	3%	-1%
COc1ccc(CC(=O)O/N=C(\N)c2ccncc2)cc1OC	.	4	.	.	.
COc1cc(C(F)(F)F)nc(-c2ccccn2)n1	6%	9	-32%	1%	?
COc1ccc(NS(=O)(=O)c2cc(C(=O)N(C)CCc3ccccn3)ccc2Cl)cc1	11%	17	.	.	117%
c1ccc(CNc2c3ccccc3nc3ccccc23)cc1	?	-100*	-21%	-13%	?
Cc1cc(C)n(-c2nc3sc4c(c3c(=O)[nH]2)CCCC4)n1	.	.	0.71µM*	1.4µM*	.
COc1ccc(CCNC(=O)CCNC(=O)N2CC(=O)Nc3ccccc32)cc1OC	1%	58	1%	-9%	5%
O=C(NNC(=O)c1ccccc1F)c1ccco1	2%	0	-4%	8%	-5%
Cc1cc(C)n(-c2ccc(C(=O)C(C#N)c3nc4ccccc4n3C)cc2)n1 (configuration not stated)	-7%	-12	3.2µM*	8.9µM*	-4%
O=C(Nc1ccc(N=Nc2ccccc2)cc1)c1ccccc1Cl	30%	-67*	-3%	-1%	?
CN(Cc1cn(Cc2ccccc2)nc1-c1ccc2c(c1)OCO2)Cc1nccn1C	1%	?	13µM*	2%	-4%
O=C(NCc1ccco1)c1cc2nc(-c3cccs3)cc(C(F)(F)F)n2n1	?	-21	3%	-1%	-1%
CCCn1nnc(NC(=S)NC(=O)CC)n1	2%	-1	7.1µM*	10µM*	?
CC(C)c1ccc(NC(=O)Cn2nnc(C(=O)NCc3ccco3)c2N)cc1	-4%	0	-8%	3%	0%
Cc1ccc(CNC(=O)C(=O)NCCC2CCCCN2S(=O)(=O)c2ccccc2)cc1 (configuration not stated)	18%	-5	.	.	13%
Cc1ccccc1[C@H](NC1c2ccccc2C=Cc2ccccc21)P(=O)(c1ccccc1)c1ccccc1	.	-74*	.	.	.
COc1cc(SC#N)ccc1N=Cc1c(C)[nH]n(-c2ccc(C)cc2C)c1=O	2%	-97*	?	?	3%
Cc1ccc2c(c1)[C@H]1[C@H](CO2)[C@H](c2ccccc2)[C@]2(C)C(=O)Nc3ccc(F)cc3C(=O)N12	3.3µM*	-61*	.	.	5.8µM*
CC(C)C[C@H]1CN=C(Nc2ccccc2)N1CC1CCC(C)CC1 (some centres not stated)	-3%	-4	-11%	3%	-72%[9.22 µM]
Cc1ccc(C2(COC(=O)C(C)C)CO2)c(OC(=O)C(C)C)c1 (configuration not stated)	2%	28	-7%	8.9µM*	1%
CCOC(=O)CNC(=O)c1sc2ncnc(N3CCc4ccccc4C3)c2c1C	?	-70*	?	?	?
COC(=O)CC1=NN(c2ccccc2)C(=O)/C1=C\c1ccc(OC)cc1	18%	-23	25%	-1%	16%
Cc1c(N2C(=O)/C(=C/c3ccccc3)SC2=S)c(=O)n(-c2ccccc2)n1C	19%	-27	2%	-7%	-1%[9.22 µM]
O=C(c1ccccn1)C1CCCN(Cc2nc(Cc3cccc(F)c3)no2)C1 (configuration not stated)	10%	5	1%	-3%	?
Clc1ccc2c(NCc3ccccc3)ccnc2c1	1%	-99*	11%	-22%	3%
CCSc1ccc2nnc(-c3cccs3)n2n1	4%	-17	3%	5%	-2%
